Data on 23 compounds can be found in PubChem BioAssay AID504684 (Southern Research Specialized Biocontainment Screening …, 2011).

Potency and affinity values are given separately. Calls of active or inactive are those of the source. Entries that show only a call come without a potency. The rule behind the calls is not given here.

The nature of this test: Vero cell cytotoxicity, cytotoxicity control for M. tuberculosis inhibitor project, purified and synthesized samples, set 3 (AID 504684). Particulars: series mostly up to 100 µM.
For the compound `Cc1nc(SCC(=O)NC2CCCCC2)[nH]c(=O)c1C`, the result was inactive.
As for `O=C(CSc1nc2ccccc2c(=O)[nH]1)NC1CCCCC1`, the entry is “inactive”; as for `CC[N+](C)(CC)CCCCOc1ccc2c(c1)C(=O)c1cc(OCCCC[N+](C)(CC)CC)ccc1-2`, “inactive”.
With `Cc1c[nH]c(=S)[nH]c1=O`, the compound was classed as inactive.
Regarding `COC(=O)C(C)Oc1ccc(-c2nccc(-c3ccccn3)n2)cc1` (stereo not drawn), the outcome was inactive.
As for `CC(=NCc1ccc2c(c1)OCO2)C1=C(O)c2ccccc2C1=O`, the entry is “inactive”; as for `COc1cc(NC(=O)C/C(C)=N/NC(=O)c2ccccn2)c(OC)cc1Cl`, “inactive”; as for `O=C(CSc1nc(O)cc(=O)[nH]1)Nc1ccccc1`, “inactive”.
Turning to `CCSc1nc(C)c(C)c(=O)[nH]1`, the outcome was inactive.
With `COC(=O)C1CC(=O)N(c2ccc(OCc3ccccc3Cl)cc2)C1` (stereo not drawn) the entry was “inactive”; with `O=C(CSc1ccccn1)NC1CCCCC1`, “inactive”; with `Cc1cc(=O)[nH]c(=S)[nH]1`, “inactive”.
As for `CCOC(=O)COn1c2c(c3c4no[n+]([O-])c4ccc31)CCCC2`, the entry is “inactive”; as for `O=C(CSc1ncccn1)NC1CCCCC1`, “inactive”.
With `Cc1[nH]c(=S)[nH]c(=O)c1C` the entry was “inactive”.
As for `O=C(CSc1nccc(=O)[nH]1)Nc1ccc(N2CCOCC2)cc1`, the call was inactive.
As for `Cc1nc(SCC(N)=O)[nH]c(=O)c1C`, the call was inactive.
Take `CCOC(=O)COc1ccc(/C=C2\NC(=S)N(CC)C2=O)cc1`: the outcome was inactive.
With `CCOC1OC(=O)C(Cl)=C1Nc1ccccc1C` (stereo not drawn) the entry was “inactive”.
With `Cc1ccc(NC(=O)COC(=O)CCc2c[nH]c3ccccc23)cc1[N+](=O)[O-]` the entry was “inactive”; with `CCOC(=O)CSc1nc(C)c(C)c(=O)[nH]1`, “inactive”.
With `COC(=O)C(C)Oc1ccc(Cc2ncc(C(F)(F)F)cc2Cl)cc1` (stereo not drawn) the entry was “inactive”.
For the compound `Cc1cc(=O)[nH]c(SCC(=O)Nc2ccccc2)n1`, the compound was classed as inactive.
